± gives the standard deviation of the averaged measurements. In all, about 33,000 sequences were measured (“E-score (rank enrichment, -0.5 to 0.5)”: median about -0.0028, highest 2% from about 0.23 on). Only a selection was taken, and the highest values are over-represented in it overall.
system: 2Sb-muMax20 (muMax20 with two 1,3-bis(methyl)benzene Cys staples, A13C/A17C and Q88C/A92C, C-terminal Lys); assay: PBM 8-mer E-score (E-score (rank enrichment, -0.5 to 0.5)); higher = stronger preferential binding
Procedure: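 Protein binding microarray (universal PBM chip covering all 10-mers in fixed probe flanks) with chemically synthesized human Max(13-93) bHLH-LZ analogs (not full-length Max) bearing noncanonical residues (hArg, Tha, Aib, Nle at 65) and aromatic Cys staples. Read-out per 8-mer (and its reverse complement): E-score (rank-based enrichment, -0.5 to 0.5) and Z-score of median probe intensity.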

| Sequence | PBM 8-mer E-score |
| --- | --- |
| AGTATACA | 0.135 ± 0.025 |
| CGAAGCAA | -0.0083 ± 0.02 |
| CACGCGTA | 0.199 ± 0.021 |
| GGCCCATA | -0.0795 ± 0.036 |
| AGTCTCTG | -0.178 ± 0.037 |
| ACACGAGT | 0.248 ± 0.044 |
| CGGTGGGA | 0.00626 ± 0.078 |
| AATTTATC | 0.18 ± 0.013 |
| AACATACG | 0.273 ± 0.019 |
| AAGCCGTG | -0.228 ± 0.057 |
| ACATAATC | 0.142 ± 0.023 |
| CTATCATA | 0.149 ± 0.03 |
| ATAGATAA | 0.185 ± 0.09 |
| ACGCCCCG | -0.046 ± 0.025 |
| TTAGCAAA | 0.1884 ± 0.00076 |
| ACTTACCC | 0.166 ± 0.053 |
| AGCCTAGA | -0.0899 ± 0.028 |
| GCCGTGTA | 0.0129 ± 0.059 |
| GTGGAGCA | -0.0959 ± 0.032 |
| GTCCGACA | -0.0883 ± 0.025 |
| CTATTTCC | 0.259 ± 0.0072 |
| ATGATACA | 0.255 ± 0.0028 |

| Sequence | PBM 8-mer E-score |
| --- | --- |
| TGGTGTAA | 0.249 ± 0.037 |
| GATAGATA | -0.0327 ± 0.03 |
| ATTAATTG | 0.175 ± 0.039 |
| AGACTAGG | -0.0528 ± 0.031 |
| ACAGCAAA | 0.0417 ± 0.047 |
| GGAATTAA | 0.166 ± 0.031 |
| ACACGTAT | 0.205 ± 0.022 |
| GATTACCC | 0.093 ± 0.041 |
| CACAGCAC | -0.0272 ± 0.038 |
| ACACCCTC | 0.0661 ± 0.073 |
| GAATTATA | 0.141 ± 0.061 |
| AGAGCGTA | 0.00302 ± 0.045 |
| AACAAGTC | 0.232 ± 0.0046 |
| ATTACGAA | -0.000195 ± 0.03 |
| CTCATTAA | 0.154 ± 0.064 |
| ATATTAGA | 0.245 ± 0.0043 |
| CCACGTTA | 0.3181 ± 0.0019 |
| ATCACCGA | -0.0646 ± 0.084 |
| ATCACGTA | 0.163 ± 0.032 |
| ACGTGGGG | 0.261 ± 0.045 |
| AACTGTCG | -0.138 ± 0.016 |
| TTATATAA | 0.241 ± 0.086 |

| Sequence | PBM 8-mer E-score |
| --- | --- |
| AATATGGC | 0.221 ± 0.025 |
| AAATACCT | 0.11169 ± 4.2e-05 |
| CATGTTGC | 0.0698 ± 0.024 |
| CAACCGCG | 0.0452 ± 0.028 |
| GGCTTCGA | -0.0528 ± 0.016 |
| AGCCATAA | 0.0405 ± 0.0087 |
| CCCACTCG | -0.168 ± 0.084 |
| ATGAGGCA | 0.0329 ± 0.044 |
| AATGTATA | 0.269 ± 0.02 |
| GGATATTA | 0.128 ± 0.11 |
| ACGCGCGG | 0.178 ± 0.038 |
| ACCCTCCT | -0.0718 ± 0.019 |
| ATCAAGCA | -0.0166 ± 0.023 |
| ACAATACA | 0.0315 ± 0.045 |
| ATATCATG | 0.178 ± 0.016 |
| GAGTCAGA | -0.0579 ± 0.039 |
| CCTACCCC | 0.248 ± 0.062 |
| CTGACGCC | -0.0915 ± 0.025 |
| CTTAGCCA | -0.0016 ± 0.011 |
| CATATCCG | 0.0256 ± 0.071 |
| ATGGATTA | -0.131 ± 0.0052 |
| ACCACCCC | 0.165 ± 0.0053 |

| Sequence | PBM 8-mer E-score |
| --- | --- |
| ACTACTAT | 0.173 ± 0.036 |
| CGACACAA | -0.0479 ± 0.0084 |
| AATTGATG | 0.196 ± 0.013 |
| ATGGCCGC | -0.0812 ± 0.007 |
| AATTGTAC | 0.2375 ± 0.0016 |
| CGCTACCC | -0.0659 ± 0.038 |
| ATAAGAAA | 0.144 ± 0.013 |
| ATATGAAC | 0.111 ± 0.0082 |
| AATTATTC | 0.0609 ± 0.0053 |
| AGGGCGGA | -0.228 ± 0.016 |
| ACTTTCGA | 0.0801 ± 0.036 |
| ACCCCATA | 0.147 ± 0.013 |
| ATATCCTC | 0.262 ± 0.054 |
| ACCCCTAG | 0.11 ± 0.029 |
| CGAAAACC | -0.0224 ± 0.019 |
| AACACGTA | 0.112 ± 0.046 |
| ACAGGAGC | -0.00133 ± 0.025 |
| AATTGCTG | 0.0578 ± 0.078 |
| AGATGTTG | -0.0885 ± 0.12 |
| GGTGGGGA | 0.302 ± 0.032 |

From the supplement of paper PMC12636033
